# Data published in publication PMC7862700, “An all-to-all approach to the identification of sequence-specific readers for epigenetic DNA modifications on cytosine”.
# Tests used:
# Assay in all cases: DAPPL (digital affinity profiling via proximity ligation, sequencing); 10 mM Tris-HCl pH 7.5, 50 mM NaCl, 1 mM DTT, 4% glycerol, room temperature, 30 min; GST-TFs on glutathione beads, 16-mer random dsDNA library, 0.1% formaldehyde crosslink after washing; high values mean tight binding
# FLI1 = molecular target: T1, FLI1 (Homo sapiens, UniProt Q01543 1-452); conditions: protein: recombinant; tags: N-terminal GST; dsDNA, one strand shown
# T1 sequence: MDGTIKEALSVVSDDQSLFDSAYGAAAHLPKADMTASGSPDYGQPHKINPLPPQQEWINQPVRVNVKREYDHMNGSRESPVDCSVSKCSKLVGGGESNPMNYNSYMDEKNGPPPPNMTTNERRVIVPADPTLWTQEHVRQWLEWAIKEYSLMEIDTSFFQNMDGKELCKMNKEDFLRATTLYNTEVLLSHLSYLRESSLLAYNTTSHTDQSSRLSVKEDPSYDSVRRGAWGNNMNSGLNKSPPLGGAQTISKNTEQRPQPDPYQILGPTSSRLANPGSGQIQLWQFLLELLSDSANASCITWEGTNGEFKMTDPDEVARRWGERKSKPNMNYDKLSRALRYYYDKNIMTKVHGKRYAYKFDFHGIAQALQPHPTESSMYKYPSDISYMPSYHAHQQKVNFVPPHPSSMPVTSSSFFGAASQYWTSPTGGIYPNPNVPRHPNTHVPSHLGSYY
# In short: (§1)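 A tag-only sample was pooled with DNA-barcoded human transcription factors that had been expressed in yeast as GST fusions and captured on glutathione beads. The pools were incubated for 30 min at room temperature with 200 nmole of a random double-stranded 16-mer DNA library in Tris/NaCl/DTT/glycerol buffer, then washed, crosslinked with 0.1% formaldehyde, proximity-ligated (BsaI/T4 ligase, 1 h, 37 °C), PCR-amplified and sequenced on an Illumina NextSeq500. Binding signal is each hexamer's read frequency for a factor divided by its frequency for the tag-only sample.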
# ELK1 = molecular target: T2, ELK1 (Homo sapiens, UniProt P19419 1-428); conditions: protein: recombinant; tags: N-terminal GST; dsDNA, one strand shown
# T2 sequence: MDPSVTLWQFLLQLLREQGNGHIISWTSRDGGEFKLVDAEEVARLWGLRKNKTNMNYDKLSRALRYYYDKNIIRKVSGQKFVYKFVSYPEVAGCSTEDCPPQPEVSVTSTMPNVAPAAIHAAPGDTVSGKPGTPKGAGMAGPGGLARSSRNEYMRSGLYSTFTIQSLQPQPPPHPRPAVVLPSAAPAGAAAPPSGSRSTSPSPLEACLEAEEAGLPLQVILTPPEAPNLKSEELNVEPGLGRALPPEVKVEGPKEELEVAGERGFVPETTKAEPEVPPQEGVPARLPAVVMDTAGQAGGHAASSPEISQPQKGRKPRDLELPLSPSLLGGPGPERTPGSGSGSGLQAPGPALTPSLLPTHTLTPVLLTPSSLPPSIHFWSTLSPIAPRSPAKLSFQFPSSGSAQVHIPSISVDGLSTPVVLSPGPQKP
# In short: as §1
# GABPA = molecular target: T3, GABPA (Homo sapiens, UniProt Q06546 1-454); conditions: protein: recombinant; tags: N-terminal GST; dsDNA, one strand shown
# T3 sequence: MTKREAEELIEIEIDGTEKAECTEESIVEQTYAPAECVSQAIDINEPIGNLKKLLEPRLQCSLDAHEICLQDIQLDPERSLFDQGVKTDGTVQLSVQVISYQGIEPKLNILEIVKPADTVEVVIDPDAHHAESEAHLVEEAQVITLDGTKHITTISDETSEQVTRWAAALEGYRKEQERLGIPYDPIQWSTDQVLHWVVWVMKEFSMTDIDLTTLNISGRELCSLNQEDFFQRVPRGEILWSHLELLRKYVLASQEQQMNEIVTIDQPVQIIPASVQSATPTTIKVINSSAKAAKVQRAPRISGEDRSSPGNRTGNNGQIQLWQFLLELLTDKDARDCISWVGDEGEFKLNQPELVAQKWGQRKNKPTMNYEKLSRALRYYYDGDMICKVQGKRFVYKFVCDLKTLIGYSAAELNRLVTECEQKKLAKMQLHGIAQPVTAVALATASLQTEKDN
# In short: as §1
# ERG = molecular target: T4, ERG (Homo sapiens, UniProt P11308 1-479); conditions: protein: recombinant; tags: N-terminal GST; dsDNA, one strand shown
# T4 sequence: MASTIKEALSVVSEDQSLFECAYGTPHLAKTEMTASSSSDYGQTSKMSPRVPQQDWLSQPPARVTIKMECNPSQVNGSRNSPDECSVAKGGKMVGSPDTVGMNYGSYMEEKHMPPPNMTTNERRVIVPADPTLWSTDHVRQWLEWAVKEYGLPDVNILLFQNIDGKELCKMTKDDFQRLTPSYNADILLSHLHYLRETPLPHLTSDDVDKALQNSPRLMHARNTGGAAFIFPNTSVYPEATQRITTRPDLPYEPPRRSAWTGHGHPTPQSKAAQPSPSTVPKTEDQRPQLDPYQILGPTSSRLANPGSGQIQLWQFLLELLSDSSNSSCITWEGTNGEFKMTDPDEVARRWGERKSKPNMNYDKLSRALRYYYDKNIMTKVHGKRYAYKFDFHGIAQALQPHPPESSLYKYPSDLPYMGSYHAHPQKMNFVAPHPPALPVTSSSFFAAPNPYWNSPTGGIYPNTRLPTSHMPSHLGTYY
# In short: as §1
# ELF1 = ELF1 (Homo sapiens, UniProt P32519 1-619); conditions: protein: recombinant; tags: N-terminal GST; dsDNA, one strand shown
# In short: as §1
# EHF = molecular target: T5, EHF (Homo sapiens, UniProt Q9NZC4 1-300); conditions: protein: recombinant; tags: N-terminal GST; dsDNA, one strand shown
# T5 sequence: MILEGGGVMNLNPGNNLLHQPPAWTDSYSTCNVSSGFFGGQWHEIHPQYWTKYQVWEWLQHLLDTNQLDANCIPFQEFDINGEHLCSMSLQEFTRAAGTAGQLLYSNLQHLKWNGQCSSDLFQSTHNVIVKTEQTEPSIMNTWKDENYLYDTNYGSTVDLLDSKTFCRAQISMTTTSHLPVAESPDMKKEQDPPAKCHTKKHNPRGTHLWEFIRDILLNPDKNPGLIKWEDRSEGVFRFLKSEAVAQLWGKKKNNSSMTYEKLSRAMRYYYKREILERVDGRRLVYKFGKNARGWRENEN
# In short: as §1
# SPI1 = SPI1 (Homo sapiens, UniProt P17947 1-270); conditions: protein: recombinant; tags: N-terminal GST; dsDNA, one strand shown
# In short: as §1
# SPIB = SPIB (Homo sapiens, UniProt Q01892 1-262); conditions: protein: recombinant; tags: N-terminal GST; dsDNA, one strand shown
# In short: as §1
# ELK3 = molecular target: T6, ELK3 (Homo sapiens, UniProt P41970 1-407); conditions: protein: recombinant; tags: N-terminal GST; dsDNA, one strand shown
# T6 sequence: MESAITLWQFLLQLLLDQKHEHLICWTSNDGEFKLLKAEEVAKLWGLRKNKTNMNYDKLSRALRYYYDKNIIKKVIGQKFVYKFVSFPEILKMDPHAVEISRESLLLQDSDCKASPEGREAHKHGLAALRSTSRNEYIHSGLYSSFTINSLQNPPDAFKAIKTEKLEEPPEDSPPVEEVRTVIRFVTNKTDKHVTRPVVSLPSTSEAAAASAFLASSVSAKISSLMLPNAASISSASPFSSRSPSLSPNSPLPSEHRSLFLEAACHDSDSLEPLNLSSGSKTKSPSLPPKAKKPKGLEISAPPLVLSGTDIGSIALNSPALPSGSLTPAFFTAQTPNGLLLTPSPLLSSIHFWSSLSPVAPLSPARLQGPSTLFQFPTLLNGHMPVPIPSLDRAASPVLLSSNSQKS
# In short: as §1
# FEV = molecular target: T7, FEV (Homo sapiens, UniProt Q99581 1-238); conditions: protein: recombinant; tags: N-terminal GST; dsDNA, one strand shown
# T7 sequence: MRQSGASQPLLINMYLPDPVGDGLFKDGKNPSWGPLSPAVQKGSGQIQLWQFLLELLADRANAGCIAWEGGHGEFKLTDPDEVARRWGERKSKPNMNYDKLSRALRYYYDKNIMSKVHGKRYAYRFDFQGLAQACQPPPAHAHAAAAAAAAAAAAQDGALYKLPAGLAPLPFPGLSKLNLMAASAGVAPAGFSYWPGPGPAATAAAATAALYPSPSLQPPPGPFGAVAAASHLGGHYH
# In short: as §1
# ETV5 = ETV5 (Homo sapiens, UniProt P41161 1-510); conditions: protein: recombinant; tags: N-terminal GST; dsDNA, one strand shown
# In short: as §1
# HSF1 = HSF1 (Homo sapiens, UniProt Q00613 1-529); conditions: protein: recombinant; tags: N-terminal GST; chain copies: 3; dsDNA, one strand shown
# In short: as §1
# SPIC = molecular target: T8, SPIC (Homo sapiens, UniProt Q8N5J4 1-248); conditions: protein: recombinant; tags: N-terminal GST; dsDNA, one strand shown
# T8 sequence: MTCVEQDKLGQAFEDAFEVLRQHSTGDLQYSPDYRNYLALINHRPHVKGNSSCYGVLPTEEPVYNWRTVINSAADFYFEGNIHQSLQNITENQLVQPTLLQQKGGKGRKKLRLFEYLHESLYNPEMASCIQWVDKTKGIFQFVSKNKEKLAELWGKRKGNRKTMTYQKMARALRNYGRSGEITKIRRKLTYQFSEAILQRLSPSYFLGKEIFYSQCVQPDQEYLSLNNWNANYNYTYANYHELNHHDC
# In short: as §1
# ELF4 = ELF4 (Homo sapiens, UniProt Q99607 1-663); conditions: protein: recombinant; tags: N-terminal GST; dsDNA, one strand shown
# In short: as §1
# ELK4 = molecular target: T9, ELK4 (Homo sapiens, UniProt P28324-2 1-405); conditions: protein: recombinant; tags: N-terminal GST; dsDNA, one strand shown
# T9 sequence: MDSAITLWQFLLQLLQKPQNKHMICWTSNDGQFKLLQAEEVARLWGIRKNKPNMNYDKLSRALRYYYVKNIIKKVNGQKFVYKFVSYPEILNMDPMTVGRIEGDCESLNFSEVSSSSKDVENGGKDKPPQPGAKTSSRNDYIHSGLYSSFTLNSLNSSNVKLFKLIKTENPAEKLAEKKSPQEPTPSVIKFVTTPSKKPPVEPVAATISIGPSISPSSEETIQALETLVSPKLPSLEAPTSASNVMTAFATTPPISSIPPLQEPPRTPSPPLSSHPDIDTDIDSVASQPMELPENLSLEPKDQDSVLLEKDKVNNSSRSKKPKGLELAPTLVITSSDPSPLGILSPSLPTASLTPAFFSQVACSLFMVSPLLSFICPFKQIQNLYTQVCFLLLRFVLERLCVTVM
# In short: as §1
# ETV2 = molecular target: T10, ETV2 (Homo sapiens, UniProt O00321 1-342); conditions: protein: recombinant; tags: N-terminal GST; dsDNA, one strand shown
# T10 sequence: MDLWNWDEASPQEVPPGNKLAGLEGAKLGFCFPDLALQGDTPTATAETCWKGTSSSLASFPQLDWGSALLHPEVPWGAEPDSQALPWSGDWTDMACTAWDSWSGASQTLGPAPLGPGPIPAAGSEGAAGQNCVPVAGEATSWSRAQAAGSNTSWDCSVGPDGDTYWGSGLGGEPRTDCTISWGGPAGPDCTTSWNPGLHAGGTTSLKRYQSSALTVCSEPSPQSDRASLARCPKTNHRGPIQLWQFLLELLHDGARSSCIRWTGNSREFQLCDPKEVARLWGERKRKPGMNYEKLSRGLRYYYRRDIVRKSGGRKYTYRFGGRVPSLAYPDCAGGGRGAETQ
# In short: as §1
# ELF3 = molecular target: T11, ELF3 (Homo sapiens, UniProt P78545 1-371); conditions: protein: recombinant; tags: N-terminal GST; dsDNA, one strand shown
# T11 sequence: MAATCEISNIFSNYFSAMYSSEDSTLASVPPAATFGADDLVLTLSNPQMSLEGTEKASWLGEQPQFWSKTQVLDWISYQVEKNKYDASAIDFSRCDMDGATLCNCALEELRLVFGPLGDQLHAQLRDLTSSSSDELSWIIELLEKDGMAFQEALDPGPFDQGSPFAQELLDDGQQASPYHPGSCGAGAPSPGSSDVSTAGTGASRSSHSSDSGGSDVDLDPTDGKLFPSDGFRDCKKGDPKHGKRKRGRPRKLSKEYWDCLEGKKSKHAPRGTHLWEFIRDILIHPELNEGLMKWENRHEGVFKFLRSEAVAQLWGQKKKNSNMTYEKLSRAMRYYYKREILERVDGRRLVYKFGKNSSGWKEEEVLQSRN
# In short: as §1
# ETV1 = ETV1 (Homo sapiens, UniProt P50549 1-477); conditions: protein: recombinant; tags: N-terminal GST; dsDNA, one strand shown
# In short: as §1
# ELF1, sequence (P32519 whole entry): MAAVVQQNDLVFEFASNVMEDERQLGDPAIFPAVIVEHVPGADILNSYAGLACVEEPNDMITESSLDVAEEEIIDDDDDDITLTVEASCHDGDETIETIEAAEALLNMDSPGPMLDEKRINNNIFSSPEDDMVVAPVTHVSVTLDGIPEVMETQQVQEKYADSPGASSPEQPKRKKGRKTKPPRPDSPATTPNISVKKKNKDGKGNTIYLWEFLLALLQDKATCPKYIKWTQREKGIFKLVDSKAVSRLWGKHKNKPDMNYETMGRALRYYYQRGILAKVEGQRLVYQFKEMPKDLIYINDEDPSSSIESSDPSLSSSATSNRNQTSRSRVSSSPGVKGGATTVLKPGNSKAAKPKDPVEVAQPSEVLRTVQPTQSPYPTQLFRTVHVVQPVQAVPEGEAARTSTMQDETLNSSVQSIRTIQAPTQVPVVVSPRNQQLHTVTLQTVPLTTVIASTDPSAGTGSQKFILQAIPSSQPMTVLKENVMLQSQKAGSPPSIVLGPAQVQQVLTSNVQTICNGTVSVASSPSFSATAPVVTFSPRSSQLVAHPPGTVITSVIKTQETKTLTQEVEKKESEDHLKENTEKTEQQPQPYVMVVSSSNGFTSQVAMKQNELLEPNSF
# ETV5, sequence (P41161 whole entry): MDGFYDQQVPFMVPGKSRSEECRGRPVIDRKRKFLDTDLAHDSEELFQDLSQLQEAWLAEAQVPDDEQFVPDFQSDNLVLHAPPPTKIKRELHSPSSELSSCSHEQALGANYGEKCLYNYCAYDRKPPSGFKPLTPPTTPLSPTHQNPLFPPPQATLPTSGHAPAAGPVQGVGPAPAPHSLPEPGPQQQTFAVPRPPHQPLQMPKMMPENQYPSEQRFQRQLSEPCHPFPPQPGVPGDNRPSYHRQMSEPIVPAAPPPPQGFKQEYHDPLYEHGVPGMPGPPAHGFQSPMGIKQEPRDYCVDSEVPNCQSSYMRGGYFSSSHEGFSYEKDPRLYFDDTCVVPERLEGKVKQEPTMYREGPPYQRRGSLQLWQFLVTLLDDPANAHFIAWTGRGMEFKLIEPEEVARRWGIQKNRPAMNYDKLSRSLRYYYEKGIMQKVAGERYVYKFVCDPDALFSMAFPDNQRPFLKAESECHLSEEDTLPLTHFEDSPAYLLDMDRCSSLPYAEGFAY
# ETV1, sequence (P50549 whole entry): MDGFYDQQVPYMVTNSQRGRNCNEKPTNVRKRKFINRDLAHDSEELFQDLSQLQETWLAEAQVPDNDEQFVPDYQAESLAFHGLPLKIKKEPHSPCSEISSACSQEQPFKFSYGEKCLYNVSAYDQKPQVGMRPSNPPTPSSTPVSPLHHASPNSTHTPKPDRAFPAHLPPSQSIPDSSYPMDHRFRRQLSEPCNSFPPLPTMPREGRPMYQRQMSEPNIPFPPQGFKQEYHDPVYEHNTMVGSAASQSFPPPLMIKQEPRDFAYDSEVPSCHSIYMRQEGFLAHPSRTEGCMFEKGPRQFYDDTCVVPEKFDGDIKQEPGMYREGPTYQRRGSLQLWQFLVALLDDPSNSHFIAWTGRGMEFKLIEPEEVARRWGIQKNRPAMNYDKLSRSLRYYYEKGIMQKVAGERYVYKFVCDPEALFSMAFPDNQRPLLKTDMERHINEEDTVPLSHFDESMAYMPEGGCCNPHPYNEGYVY
# SPIB, sequence (Q01892 whole entry): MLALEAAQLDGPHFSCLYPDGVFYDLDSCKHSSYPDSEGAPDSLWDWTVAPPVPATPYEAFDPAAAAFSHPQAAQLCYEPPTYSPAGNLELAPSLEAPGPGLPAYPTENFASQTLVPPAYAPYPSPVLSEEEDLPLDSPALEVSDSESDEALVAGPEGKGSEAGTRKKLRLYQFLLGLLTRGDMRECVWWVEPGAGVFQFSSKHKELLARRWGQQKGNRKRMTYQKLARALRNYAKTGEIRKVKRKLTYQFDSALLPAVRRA
# HSF1, sequence (Q00613 whole entry): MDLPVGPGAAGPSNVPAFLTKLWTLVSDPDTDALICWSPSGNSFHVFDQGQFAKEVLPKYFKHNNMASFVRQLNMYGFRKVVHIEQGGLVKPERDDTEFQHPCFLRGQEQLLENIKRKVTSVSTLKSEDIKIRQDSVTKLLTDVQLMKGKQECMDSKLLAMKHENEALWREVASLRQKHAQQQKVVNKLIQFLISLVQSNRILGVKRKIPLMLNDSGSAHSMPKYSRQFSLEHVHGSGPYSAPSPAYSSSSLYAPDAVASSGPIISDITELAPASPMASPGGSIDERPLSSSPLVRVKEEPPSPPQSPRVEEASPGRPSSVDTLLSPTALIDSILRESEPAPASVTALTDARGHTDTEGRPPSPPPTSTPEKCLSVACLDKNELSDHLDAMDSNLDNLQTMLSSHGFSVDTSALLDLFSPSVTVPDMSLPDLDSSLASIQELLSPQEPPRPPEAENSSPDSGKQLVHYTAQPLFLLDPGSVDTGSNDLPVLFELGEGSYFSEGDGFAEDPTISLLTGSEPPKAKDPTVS
# ELF4, sequence (Q99607 whole entry): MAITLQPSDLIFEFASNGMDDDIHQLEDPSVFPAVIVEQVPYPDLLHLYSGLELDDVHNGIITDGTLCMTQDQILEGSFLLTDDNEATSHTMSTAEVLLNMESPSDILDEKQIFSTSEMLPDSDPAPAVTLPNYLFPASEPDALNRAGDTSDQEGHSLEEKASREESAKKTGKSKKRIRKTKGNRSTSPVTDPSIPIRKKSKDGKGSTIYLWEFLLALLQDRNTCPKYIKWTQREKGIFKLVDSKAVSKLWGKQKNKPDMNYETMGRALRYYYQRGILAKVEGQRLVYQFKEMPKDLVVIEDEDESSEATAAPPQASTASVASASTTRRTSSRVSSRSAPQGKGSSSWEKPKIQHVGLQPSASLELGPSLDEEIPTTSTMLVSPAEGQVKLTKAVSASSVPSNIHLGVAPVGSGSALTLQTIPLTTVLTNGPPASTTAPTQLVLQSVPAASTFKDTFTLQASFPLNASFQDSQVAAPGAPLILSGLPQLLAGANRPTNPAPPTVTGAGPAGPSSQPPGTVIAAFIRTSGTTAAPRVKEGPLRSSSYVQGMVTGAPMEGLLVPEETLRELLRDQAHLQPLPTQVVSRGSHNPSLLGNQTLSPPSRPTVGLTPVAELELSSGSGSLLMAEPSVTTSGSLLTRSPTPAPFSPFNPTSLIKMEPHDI
sequence,measurement,setting,value
AGTTTC,binding signal,FLI1,"1.23 fold enrichment (6-mer frequency, TF over GST control)"
same,binding signal,ELK1,"1.28 fold enrichment (6-mer frequency, TF over GST control)"
same,binding signal,GABPA,"1.29 fold enrichment (6-mer frequency, TF over GST control)"
same,binding signal,ERG,"1.3 fold enrichment (6-mer frequency, TF over GST control)"
same,binding signal,ELF1,"1.27 fold enrichment (6-mer frequency, TF over GST control)"
same,binding signal,EHF,"1.34 fold enrichment (6-mer frequency, TF over GST control)"
same,binding signal,SPI1,"1.22 fold enrichment (6-mer frequency, TF over GST control)"
same,binding signal,SPIB,"1.24 fold enrichment (6-mer frequency, TF over GST control)"
same,binding signal,ELK3,"1.46 fold enrichment (6-mer frequency, TF over GST control)"
same,binding signal,FEV,"1.23 fold enrichment (6-mer frequency, TF over GST control)"
same,binding signal,ETV5,"1.33 fold enrichment (6-mer frequency, TF over GST control)"
same,binding signal,HSF1,"1.38 fold enrichment (6-mer frequency, TF over GST control)"
same,binding signal,SPIC,"1.16 fold enrichment (6-mer frequency, TF over GST control)"
same,binding signal,ELF4,"1.2 fold enrichment (6-mer frequency, TF over GST control)"
same,binding signal,ELK4,"1.13 fold enrichment (6-mer frequency, TF over GST control)"
same,binding signal,ETV2,"1.21 fold enrichment (6-mer frequency, TF over GST control)"
same,binding signal,ELF3,"1.14 fold enrichment (6-mer frequency, TF over GST control)"
same,binding signal,ETV1,"1.29 fold enrichment (6-mer frequency, TF over GST control)"
